PubChem BioAssay (NCATS)
Records with an inconclusive call do not appear. A call without a number means that no potency is given here. Calls of active or inactive are those of the source. Calls come from the whole dose curve; as a rule, active = well fitted cell-killing curve with a large enough effect; inconclusive = small, poorly fitted or top-dose-only effect, or effect the other way; inactive = flat fitted curve, though single readings scatter.

Test system: Tov-21-G
Experiment: Primary qHTS to identify gynecologic anti-cancer compounds using libraries of approved drugs and bioactive compounds (AID 1345084); note: nearly all actives have a fitted effect of over 55% in size
Conditions: Gynecologic cancer cell panel viability, ATPlite luminescence, 48 h; series mostly up to 57.5 µM
Outline: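 In this quantitative HTS, cell killing is estimated from loss of ATP-dependent luciferase light. Cells see five compound concentrations over a 48 h exposure.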

SMILES | Potency
CCC(C)/C=C(C)/C=C/C1=CC2=CC(=O)C3(C)OC(C)(O)C(C(=O)OC)C3C2=CO1 (configuration not stated) | inactive
CN(C)CCOC(C)(c1ccccc1)c1ccc(Cl)cc1 (configuration not stated) | inactive
Cc1ccc(-c2ncc[nH]2)cc1NC(=O)c1ccc(OCc2ccccn2)cc1 | inactive
C=C1CC[C@H]2C(=C)CC[C@H]3C(=C)C(=O)O[C@@H]3[C@@H]12 | inactive
O=C(NC[C@H]1CN(c2ccc(N3CCOCC3=O)cc2)C(=O)O1)c1ccc(Cl)s1 | inactive
CCOc1ccc(CCNC(=O)c2cc3sc(Cl)cc3n2C)cc1OCC | inactive
CC(C)c1noc(C2CCN(c3ncnc(Nc4ccc(S(C)(=O)=O)cc4F)c3[N+](=O)[O-])CC2)n1 | inactive
O=C(NO)c1ccc(CC(=O)N(CCO)c2ccccc2)cc1 | inactive
CC(C)C[C@H](CO)Nc1nc(S[C@@H](C)c2ccccc2)nc2nc(N)sc12 | inactive
Cc1ccnc(NC(=O)C(C)c2cccc(C(=O)c3ccccc3)c2)c1 (configuration not stated) | inactive
O=C(NCC(=O)N1CCCC1)Nc1ccc2cnccc2c1 | inactive
COc1cc(O)cc(/C=C/c2cccc(O)c2)c1 | inactive
COc1cc(OC)c(NC(=O)c2ccc(Cc3cc4c(cc3C)C(C)(C)CCC4(C)C)o2)c(OC)c1 | inactive
NS(=O)(=O)c1ccc(NC(=O)Nc2ccc(F)cc2)cc1 | inactive
CC(=O)C1=C(O)C=C2Oc3c(C(C)=O)c(O)c(C)c(O)c3[C@]2(C)C1=O | inactive
C=C1C(=O)O[C@@H]2[C@H]1CCC(C)=C(CCC(=O)O)[C@@]2(C)O | inactive
CCOC(=O)CCNc1cc(N2CCc3ccccc3CC2)nc(-c2cccnc2)n1 | inactive
